Measurements as given in PubChem BioAssay.
Activity calls are given as the source filed them. Unless noted, the rule behind the calls is not given here.

Columns and labels:
[1] = test system: Wnt5a (protein binding on small-molecule microarray); experiment: small molecules binding Wnt5a protein – biophysical, small-molecule microarray, 635/667 nm fluorescence, primary screen (AID 1142); settings: 635 nm fluorescence, higher = more signal;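 note: fluorescence read at 667 nm with signal to noise per printed feature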
[2] = ATP-based viability of Huh7 replicon cells – cell-based, CellTiter-Glo luminescence, basal, 48 h, cytotoxicity control for HCV replication inhibitor project, primary screen (AID 1143); settings: higher = more signal, called active from +8 up or from −8 down;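 note: Huh7 hepatoma cells carrying a hepatitis C replication reporter with no stimulus; test concentration not given here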
[3] = Pseudomonas biofilm growth suppression – PAO1 strain, BacTiter-Glo luminescence, LB-PBS, primary screen (AID 1144); settings: P. aeruginosa PAO1 biofilm, 12 h, higher = more signal
[4] = basal CRE-LacZ reporter activity in PC12 – cell-based, unstimulated, primary screen (AID 1145); settings: no forskolin, luminescence, 4.5 h, higher = more signal, called active from +8 up or from −8 down
[5] = forskolin-driven CRE-LacZ activity in PC12 – cell-based, CRE-LacZ reporter, forskolin-stimulated, primary screen (AID 1146); settings: luminescence, 4.5 h, higher = more signal, called active from +8 up or from −8 down;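 note: PC12 cells with 6xCRE LacZ reporter stimulated by forskolin 10 µM; beta-galactosidase reporter signal reflecting CREB driven transcription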
[6] = target: Streptavidin (Streptomyces avidinii) (UniProt P22629); experiment: compounds binding control protein streptavidin – biophysical, small-molecule microarray, 635/667 nm fluorescence, artefact control for SMM compound annotation, primary screen (AID 1147); settings: higher = more signal;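 note: signal reflects streptavidin binding to arrayed compounds as a control protein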
[7] = probe aInhba binding on compound microarray – biochemical, small-molecule microarray, 635/667 nm fluorescence, primary screen (AID 1148); settings: higher = more signal;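 note: score merges 667nm spot fluorescence with signal-to-noise for antibody binding to printed compounds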
Torsin-1A (Homo sapiens) [8] = target: Torsin-1A (Homo sapiens) (UniProt O14656); experiment: TOR1A wild-type binding on microarray – cell lysate, small-molecule microarray, lysate, 635/667 nm, primary screen (AID 1149); settings: COS7 hTOR1A-WT lysate, 635 nm fluorescence, higher = more signal
Torsin-1A (Homo sapiens) [9] = target: Torsin-1A (Homo sapiens) (UniProt O14656); experiment: torsin A mutant lysate binding on microarrays – cell lysate, small-molecule microarray, COS7 lysate, 635/667 nm fluorescence, primary screen (AID 1150); settings: COS7 hTOR1A mutant lysate, 635 nm fluorescence, higher = more signal;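 note: score pools 667 nm emission and signal to noise measuring lysate protein binding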
[10] = test system: Sonic hedgehog protein (Shh); experiment: Sonic hedgehog microarray binding compounds – biochemical, small-molecule microarray, 635/667 nm fluorescence, primary screen (AID 1151); settings: 635 nm fluorescence, higher = more signal;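 note: Shh protein binding to compounds spotted on small-molecule microarray slides; score combines spot fluorescence intensity with signal-to-noise across triplicate slides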
[11] = optical density shifts of acrAB sulA E. coli – strain DRC41, OD650, 48 h, E. coli filamentation inducer project, primary screen (AID 1152); settings: higher = more signal, called active from +8 up or from −8 down;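 note: E. coli MC1000 strain DRC41 lacking acrAB efflux pump and sulA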
[12] = probe aLefty1 binding on compound microarray – biochemical, small-molecule microarray, 635/667 nm fluorescence, primary screen (AID 1153); settings: higher = more signal;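 note: score merges spot fluorescence with signal-to-noise ratio from the scanned slide images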
[13] = plasmodial surface anion channel blockers, osmotic lysis – cell-based, P. falciparum Indochina, OD700, 1 h, primary screen (AID 1154); settings: P. falciparum Indochina infected RBC osmotic lysis, higher = more signal, called active from +8 up or from −8 down
[14] = plasmodial surface anion channel blockers, osmotic lysis – cell-based, P. falciparum Indochina, OD700, 2 h, primary screen (AID 1155);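 note: lysis reports solute entry through the parasite surface anion channel PSAC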; settings: P. falciparum Indochina infected erythrocytes, higher = more signal, called active from +8 up or from −8 down
[15] = changes in parasitized red cell lysis, either direction – P. falciparum Indochina, OD700, 3 h, PSAC antagonist project, primary screen (AID 1156); settings: P. falciparum-infected erythrocytes, osmotic lysis, higher = more signal, called active from +8 up or from −8 down
[16] = plasmodial surface anion channel blockers, osmotic lysis – cell-based, P. falciparum Indochina, OD700, 18 h, primary screen (AID 1157); settings: P. falciparum Indochina infected erythrocytes, osmotic lysis OD700, 18 h; higher = more signal, called active from +8 up or from −8 down
[17] = S6 kinase pathway phospho-S6 level changes – cell-based, A549, cytoblot, luminescence, serum-stimulated, primary screen (AID 1158); settings: 5 h, higher = more signal;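 note: serum-stimulated A549 lung adenocarcinoma cells; signal is phosphorylated S6 detected by cytoblot immunostaining with HRP secondary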
[18] = target: NADPH oxidase 2 (Homo sapiens) (UniProt P04839); experiment: compounds shifting NOX2 Amplex Red fluorescence – cell-based, HEK293-NOX2, PMA-stimulated, NOX inhibitor project, primary screen (AID 1159); settings: 45 min, higher = more signal, called active from +8 up or from −8 down; note: test concentration not given here
[19] = target: NADPH oxidase 4 (Homo sapiens) (UniProt Q9NPH5); experiment: compounds shifting NOX4 Amplex Red fluorescence – cell-based, HEK293-NOX4, tetracycline-induced, NOX inhibitor project, primary screen (AID 1160); settings: HEK293-NOX4, Amplex Red H2O2 fluorescence, 45 min; higher = more signal, called active from +8 up or from −8 down
[20] = target: NADPH oxidase 5 (Homo sapiens) (UniProt Q96PH1); experiment: compounds shifting NOX5 Amplex Red fluorescence – cell-based, HEK293-NOX5, NOX inhibitor project, primary screen (AID 1161); settings: HEK293-NOX5, ionomycin, 45 min, higher = more signal
Sequence of NADPH oxidase 5 (Homo sapiens) (Q96PH1 whole entry, looked up): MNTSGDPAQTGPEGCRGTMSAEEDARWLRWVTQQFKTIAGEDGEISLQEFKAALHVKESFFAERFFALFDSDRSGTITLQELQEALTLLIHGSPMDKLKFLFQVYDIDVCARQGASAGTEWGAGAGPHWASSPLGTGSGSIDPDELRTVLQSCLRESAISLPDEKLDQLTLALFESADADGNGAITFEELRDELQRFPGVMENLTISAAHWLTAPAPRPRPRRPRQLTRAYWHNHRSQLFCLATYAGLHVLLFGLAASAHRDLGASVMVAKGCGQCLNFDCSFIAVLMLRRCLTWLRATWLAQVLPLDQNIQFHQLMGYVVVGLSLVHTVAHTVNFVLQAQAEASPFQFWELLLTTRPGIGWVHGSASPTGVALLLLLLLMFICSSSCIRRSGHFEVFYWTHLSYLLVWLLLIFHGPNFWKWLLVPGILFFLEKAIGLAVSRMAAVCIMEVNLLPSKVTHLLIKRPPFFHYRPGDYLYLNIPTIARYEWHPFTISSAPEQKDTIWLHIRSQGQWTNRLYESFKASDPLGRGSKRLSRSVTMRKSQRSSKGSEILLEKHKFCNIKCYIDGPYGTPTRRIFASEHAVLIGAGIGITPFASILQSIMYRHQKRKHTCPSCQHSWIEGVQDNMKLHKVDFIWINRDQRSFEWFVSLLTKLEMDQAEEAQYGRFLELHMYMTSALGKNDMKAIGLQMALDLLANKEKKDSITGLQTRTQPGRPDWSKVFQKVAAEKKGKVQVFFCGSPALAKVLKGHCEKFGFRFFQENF

Sequence of NADPH oxidase 4 (Homo sapiens) (Q9NPH5 whole entry, looked up): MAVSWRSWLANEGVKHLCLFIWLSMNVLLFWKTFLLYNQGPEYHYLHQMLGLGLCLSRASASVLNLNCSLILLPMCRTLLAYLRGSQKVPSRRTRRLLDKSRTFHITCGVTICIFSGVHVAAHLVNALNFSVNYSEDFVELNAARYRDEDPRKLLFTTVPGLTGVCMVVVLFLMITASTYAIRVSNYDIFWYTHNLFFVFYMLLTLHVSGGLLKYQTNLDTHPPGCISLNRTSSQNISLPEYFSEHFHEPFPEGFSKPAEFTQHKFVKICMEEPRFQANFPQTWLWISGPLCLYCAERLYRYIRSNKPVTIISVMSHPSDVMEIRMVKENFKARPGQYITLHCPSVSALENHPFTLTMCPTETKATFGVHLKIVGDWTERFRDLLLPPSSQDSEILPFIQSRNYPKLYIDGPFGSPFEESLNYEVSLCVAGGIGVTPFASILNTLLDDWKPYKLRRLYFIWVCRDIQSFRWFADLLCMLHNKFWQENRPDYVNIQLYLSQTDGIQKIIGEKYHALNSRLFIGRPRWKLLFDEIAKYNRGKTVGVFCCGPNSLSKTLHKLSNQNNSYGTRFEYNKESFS
Sequence of Streptavidin (Streptomyces avidinii) (P22629 whole entry, looked up): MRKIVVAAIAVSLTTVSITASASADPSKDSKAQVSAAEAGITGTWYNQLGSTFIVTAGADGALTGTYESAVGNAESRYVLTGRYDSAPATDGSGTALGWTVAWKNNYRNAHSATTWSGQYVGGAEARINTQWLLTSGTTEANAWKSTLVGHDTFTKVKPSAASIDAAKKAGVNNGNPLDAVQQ
Sequence of NADPH oxidase 2 (Homo sapiens) (P04839 whole entry, looked up): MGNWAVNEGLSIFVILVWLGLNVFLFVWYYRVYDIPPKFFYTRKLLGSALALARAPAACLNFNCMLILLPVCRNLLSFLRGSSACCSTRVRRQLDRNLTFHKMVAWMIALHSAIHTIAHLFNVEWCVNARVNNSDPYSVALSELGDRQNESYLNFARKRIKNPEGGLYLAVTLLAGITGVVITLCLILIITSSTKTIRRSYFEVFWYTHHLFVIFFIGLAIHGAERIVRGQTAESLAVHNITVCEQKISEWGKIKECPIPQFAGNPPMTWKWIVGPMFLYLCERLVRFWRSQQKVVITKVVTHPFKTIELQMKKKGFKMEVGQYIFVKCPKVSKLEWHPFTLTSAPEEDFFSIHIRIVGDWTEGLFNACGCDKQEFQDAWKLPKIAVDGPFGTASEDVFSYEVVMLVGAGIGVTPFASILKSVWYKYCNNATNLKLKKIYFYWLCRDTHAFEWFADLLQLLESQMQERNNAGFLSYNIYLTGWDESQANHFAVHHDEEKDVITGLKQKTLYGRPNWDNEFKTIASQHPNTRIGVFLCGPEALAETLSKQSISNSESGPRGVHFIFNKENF
Sequence of Torsin-1A (Homo sapiens) (O14656 whole entry, looked up): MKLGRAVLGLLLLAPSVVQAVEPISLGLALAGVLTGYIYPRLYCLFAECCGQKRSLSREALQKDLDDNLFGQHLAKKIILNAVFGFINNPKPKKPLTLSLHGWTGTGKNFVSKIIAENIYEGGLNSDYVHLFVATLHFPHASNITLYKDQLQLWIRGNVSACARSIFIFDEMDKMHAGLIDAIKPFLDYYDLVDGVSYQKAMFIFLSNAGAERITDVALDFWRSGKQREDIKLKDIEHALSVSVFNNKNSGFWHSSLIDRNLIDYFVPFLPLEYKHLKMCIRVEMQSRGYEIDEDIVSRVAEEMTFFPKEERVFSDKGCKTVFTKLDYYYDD

| SMILES | composite z-score [1] | z-score [2] | z-score [3] | z-score [4] | z-score [5] | composite z-score [6] | composite z-score [7] | composite z-score (Torsin-1A (Homo sapiens) [8]) | composite z-score (Torsin-1A (Homo sapiens) [9]) | composite z-score [10] | z-score [11] | composite z-score [12] | z-score [13] | z-score [14] | z-score [15] | z-score [16] | z-score [17] | z-score [18] | z-score [19] | z-score [20] |
| --- | --- | --- | --- | --- | --- | --- | --- | --- | --- | --- | --- | --- | --- | --- | --- | --- | --- | --- | --- | --- |
| C#CCCCON=C1C[C@@H](O)[C@@H](O)[C@@H]2[C@@H]3C(=O)N(c4cccc(Oc5ccccc5)c4)C(=O)[C@@H]3CC[C@@H]12 | 0.0741 | 0.317 (inactive) | 0.000705 (inactive) | 2.16 (inactive) | 0.427 (inactive) | 0.766 | -0.128 | -0.0313 | 0.112 | 0.277 | -0.164 (inactive) | -0.0929 | 2.87 (inactive) | 1.29 (inactive) | 1.24 (inactive) | 0.354 (inactive) | -0.512 | -2.13 (inactive) | -0.598 (inactive) | -0.786 |
| CN(C)CCCNC(=O)[C@@H]1c2ccccc2C(=O)N(Cc2ccccc2)[C@H]1c1ccc(CO)cc1 | -0.142 | 0.143 (inactive) | 0.596 (inactive) | -0.295 (inactive) | -0.877 (inactive) | -0.844 | -0.128 | -0.146 | -0.725 | -0.336 | 0.346 (inactive) | -0.163 | 2.98 (inactive) | 0.604 (inactive) | 2.64 (inactive) | 0.33 (inactive) | -0.25 | -1.11 (inactive) | 1.02 (inactive) | -0.911 |
| CC(CCC(=O)OC[C@H]1O[C@H](C#Cc2ccccc2)C=C[C@@H]1Oc1ccc(C)cc1)=NOC[C@@H](O)COCc1ccco1 | -1.52 | -0.204 (inactive) | -0.128 (inactive) | 3.74 (inactive) | 1.9 (inactive) | -1.78 | -0.446 | -6.37 | -5.2 | -2.43 | 0.654 (inactive) | -0.839 | 17.7 (active) | 1.77 (inactive) | 0.811 (inactive) | 1.18 (inactive) | 0.63 | -0.0388 (inactive) | 0.811 (inactive) | -0.37 |
| C=CCOC(=O)[C@H]1[C@@H]2C(=O)O[C@@H](c3ccccc3)[C@@H](c3ccccc3)N2[C@@H](c2ccc(OCCOC(=O)[C@H]3C[C@H]4C(=O)N5CCC[C@H]5C(=O)N4[C@H]3c3cccc(OCCO)c3)cc2)[C@]12C(=O)Nc1ccc(I)cc12 | 1.83 | 0.156 (inactive) | -0.315 (inactive) | -0.134 (inactive) | 0.437 (inactive) | 2.76 | 1.17 | 1.95 | 2.23 | 2.08 | -0.709 (inactive) | 1.72 | 0.491 (inactive) | 0.641 (inactive) | -2.53 (inactive) | 0.131 (inactive) | -0.0041 | -0.669 (inactive) | 0.165 (inactive) | 0.261 |
| COc1ccc(O[C@H]2C=C[C@@H](c3ccccc3)O[C@@H]2COC(=O)CCC(C)=NOC(C)CN2CCCCc3nc(C)c(C)cc32)cc1 (stereo not given in full) | -0.133 | -0.622 (inactive) | -0.28 (inactive) | -0.817 (inactive) | 0.287 (inactive) | 0.095 | -0.0719 | -0.406 | -0.489 | -0.0679 | 0.233 (inactive) | -0.584 | 21.7 (active) | 3.58 (inactive) | 1.68 (inactive) | 1.15 (inactive) | -0.0603 | -2.04 (inactive) | -0.369 (inactive) | -0.824 |
| CCN1C(=O)[C@H]2[C@H]3[C@H](O)[C@H](O)CC(=NOCc4ccccc4)[C@@H]3CC[C@H]2C1=O | -0.0713 | -0.672 (inactive) | 0.855 (inactive) | 1.42 (inactive) | 0.479 (inactive) | -0.0346 | -0.0575 | 0.962 | 0.236 | 0.531 | 0.401 (inactive) | 0.0224 | 0.425 (inactive) | -1.09 (inactive) | -0.0231 (inactive) | -2.2 (inactive) | 2.27 | -0.521 (inactive) | -0.0627 (inactive) | 0.388 |
| CC(=O)OC[C@H]1O[C@H](C#CCCCc2ccccc2)C=C[C@@H]1OC(C)=O | 0.18 | -2.33 (inactive) | 0.952 (inactive) | 0.106 (inactive) | 1.28 (inactive) | -0.111 | 0.322 | -0.0078 | 0.0804 | 1.19 | -0.802 (inactive) | -0.0536 | 3.35 (inactive) | 0.23 (inactive) | -0.213 (inactive) | 0.148 (inactive) | -0.0744 | -1.19 (inactive) | 0.903 (inactive) | 0.839 |
| CO[C@H]([C@@H](C)[C@H](OC)c1ccccc1)[C@H](C)[C@@H](OC)[C@H](C)C(C)=O | -0.183 | 0.0807 (inactive) | 0.185 (inactive) | -0.98 (inactive) | -0.358 (inactive) | -0.554 | 0.809 | -0.225 | -0.327 | 0.497 | -0.558 (inactive) | -0.288 | 0.815 (inactive) | 0.196 (inactive) | -0.181 (inactive) | 0.269 (inactive) | -0.2 | -0.0369 (inactive) | 0.0305 (inactive) | 0.447 |
